# Experimental data as given in the supplement of paper PMC6897291.
# Tested on: U-2932
# Experiment: growth inhibition by drug alone (1 - RLU/untreated control) (fraction); higher = stronger inhibition
# Settings: 177Lu-lilotomab satetraxetan 0 ug/ml
# Description: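 U-2932 ABC-DLBCL cells were pretreated or not for 18 h with 1 ug/ml 177Lu-lilotomab satetraxetan (600 MBq/mg), washed and seeded (3000 cells/well) on 384-well plates pre-printed with the Selleck Cambridge Cancer Compound library. Viability was read by RealTime-Glo luminescence on days 3-6 after seeding. Effect = 1 - RLU/mean RLU of the 48 untreated no-drug control wells per plate; Bliss score = (M-E)/(1-Fa), with E the expected Bliss-additive effect.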
Structure (SMILES),"growth inhibition by drug alone (10 nM, time (day): 3)","growth inhibition by drug alone (10 nM, time (day): 4)","growth inhibition by drug alone (10 nM, time (day): 5)","growth inhibition by drug alone (10 nM, time (day): 6)","growth inhibition by drug alone (1000 nM, time (day): 3)","growth inhibition by drug alone (1000 nM, time (day): 4)","growth inhibition by drug alone (1000 nM, time (day): 5)","growth inhibition by drug alone (1000 nM, time (day): 6)"
Cc1ccc(F)c(NC(=O)Nc2ccc(-c3cccc4[nH]nc(N)c34)cc2)c1 [Linifanib (ABT-869)],0.0297,0.0175,-0.00657,0.043,0.133,0.146,0.103,0.0811
Cc1[nH]c2ccccc2c1CCNCc1ccc(/C=C/C(=O)NO)cc1 [Panobinostat],0.545,0.448,0.353,0.31,0.98,0.982,0.982,0.983
O=C1c2ccccc2-c2nc3nonc3nc21,0.122,0.0829,-0.0474,-0.0365,0.144,0.236,0.193,0.28
CN(C)CCCN=c1c2ccccc2n(C)c2[nH]c(=O)n(C)c(=O)c12,0.111,0.0704,-0.00376,-0.0149,0.0731,0.0794,0.011,0.0933
COc1cc(N2CCC(N3CCN(C)CC3)CC2)ccc1Nc1ncc(Cl)c(Nc2ccccc2S(=O)(=O)C(C)C)n1,0.0279,0.0267,-0.0689,-0.173,0.411,0.377,0.328,0.37
